Assay in all cases: PBM binding z-score (relative to random genomic background probes); higher = stronger binding; sequences stand for … in GC…GCGATTGACAGCGTAGAATGAAGG
The test system of experiment [1] is RARb homodimer (NR concentration 270 nM). A digest of the protocol:
(§1)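 Scanned fluorescence from custom Agilent 4×180K protein-binding microarrays was regression-normalized. Binding z-scores use random background probes as reference. Ligand-free nuclear receptor dimers were incubated on the arrays for 1 h and detected with antibodies against each partner (one per run).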

For experiment [2], the system named is RARg:RXRa (NR concentration 270 nM, RXRa partner concentration 90 nM). In short, it runs like this:
as §1

Experiment [3] concerns RARg homodimer (NR concentration 270 nM). A digest of the protocol: as §1
Experiment [4] has as its system RXRa DBDmut IVT, anti-RXR (DBD mutation: RXRa K156A/R161A, NR concentration 90 nM). A digest of the protocol:
as §1

Experiment [5] deals with RXRa homodimer (NR concentration 180 nM). A digest of the protocol:
as §1

The subject of experiment [6] is THRa:RXRa (NR concentration 90 nM, RXRa partner concentration 90 nM). A digest of the protocol: as §1
Experiment [7] relates to THRa homodimer (NR concentration 90 nM). A digest of the protocol: as §1
The subject of experiment [8] is VDR homodimer (NR concentration 270 nM). In short, it runs like this: as §1

ATATGTAGGTTATCGTGTCATTCAGTTTGCGCAT: the PBM binding z-score stood at 1.17 in experiment [1]; 0.973 in experiment [2]; 0.988 in experiment [3]; 1.09 in experiment [4]; 1.06 in experiment [5]; 0.907 in experiment [6]. Besides, the figures for the PBM binding z-score in experiment [7] and in experiment [8] were 0.568 and 1.53, respectively.
As for CGTCCAAGGTCAAAGGGCAGTGAAGAGATGACGG, the PBM binding z-score was found to be 4.39 in experiment [1]; 6.57 in experiment [2]; 6.29 in experiment [3]; 3.46 in experiment [4]; 7.24 in experiment [5]; 4.14 in experiment [6]. For the same sequence, the PBM binding z-score came to 1.86 in experiment [7] and 2.28 in experiment [8].
Take GCGACTGGGGCATCAGGAGGTTACCATAACTTAA: the PBM binding z-score in experiment [1] stood at 1.59; in experiment [2] it was 2.07; in experiment [3], 0.983; in experiment [4], 0.162; in experiment [5] it was 0.852; in experiment [6], 1.66. Also, the PBM binding z-score in experiment [7] is -0.0939; in experiment [8], 0.186.
As for TCATAAAGGTAAATGCTAGGTGAAAGTCCGATCT, the PBM binding z-score in experiment [1] is 0.719; in experiment [2], 1.03; in experiment [3], 0.541; in experiment [4], 1.87; in experiment [5], 1.05; in experiment [6], 2.03. Also, the results for the PBM binding z-score in experiment [7] and in experiment [8] were 0.511 and 0.333, respectively.
TCTAGCAGGCCAGAGGGTCACTAAAGAGGTACGG: the PBM binding z-score in experiment [1] is 2.52; in experiment [2] it was 2.5; in experiment [3], 2.05; in experiment [4], -0.16; in experiment [5], 2.02; in experiment [6], 1.39. Besides, the PBM binding z-score was -0.413 in experiment [7] and 0.287 in experiment [8].
On to CCTATTAGTTGACCATAAGGGCAAACGAAGCTCG, for which the PBM binding z-score in experiment [1] worked out at 1.93; in experiment [2], 1.48; in experiment [3], 1.31; in experiment [4], 0.782; in experiment [5] it was 0.751; in experiment [6] it was 1.72. In addition, the results for the PBM binding z-score in experiment [7] and in experiment [8] were 1.08 and 1.01, respectively.
For the sequence TTACCAAGGAGAAAGGTCGTTGATGCACGCCTTG, the PBM binding z-score in experiment [1] amounted to 1.55; in experiment [2], 1.43; in experiment [3], 0.929; in experiment [4], 0.362; in experiment [5] it was 2.29; in experiment [6] it was 1.48. For the same sequence, the results for the PBM binding z-score in experiment [7] and in experiment [8] were -0.13 and 1.17, respectively.
With TCGAGTAGGTTACCAATGAGGCATTCAGCTTTCT, the PBM binding z-score in experiment [1] is -0.0486; in experiment [2], 0.457; in experiment [3] it was 0.0733; in experiment [4], 0.229; in experiment [5] it was 0.47; in experiment [6] it was -0.137. The PBM binding z-score is -0.781 in experiment [7] and -1.08 in experiment [8].
Turning to ATACCAAGGTGATCGTGAGGTCATTGATACTAAC, the PBM binding z-score in experiment [1] was determined as 4.17; in experiment [2], 4.94; in experiment [3] it was 3.31; in experiment [4], 1.63; in experiment [5], 3.99; in experiment [6] it was 4.6. Further, the PBM binding z-score in experiment [7] was found to be 4.6; in experiment [8] it was 4.77.
As to GCATATAGTTAATACAAGGTGAAAGTCCGATTGT, the PBM binding z-score in experiment [1] was 0.847; in experiment [2], 0.222; in experiment [3] it was 0.365; in experiment [4], 0.966; in experiment [5], 0.312; in experiment [6] it was 2.89. Also, the PBM binding z-score is 1.18 in experiment [7] and -0.0676 in experiment [8].
In the case of AGAATGAGGTTATTAGGATCAGGGAATTGCGGTC, the PBM binding z-score worked out at 1.24 in experiment [1]; 1.4 in experiment [2]; 0.986 in experiment [3]; 2.16 in experiment [4]; 1.9 in experiment [5]; 2.35 in experiment [6]. Moreover, the results for the PBM binding z-score in experiment [7] and in experiment [8] were 1.11 and 1.87, respectively.
Take CGAACGAGGGCAGGAGTTGATAGCAAATGCCGAT: the PBM binding z-score in experiment [1] is 0.754; in experiment [2] it was 0.906; in experiment [3], 1.13; in experiment [4] it was 0.67; in experiment [5] it was 0.365; in experiment [6] it was 0.403. The PBM binding z-score is -0.595 in experiment [7] and 0.281 in experiment [8].
Consider GCGACTGGTGCAAAGCAGGTTACCATAAGGTTGG, for which the PBM binding z-score is 0.217 in experiment [1]; -0.209 in experiment [2]; -0.317 in experiment [3]; -0.409 in experiment [4]; 0.0236 in experiment [5]; 1.93 in experiment [6]. For the same sequence, the results for the PBM binding z-score in experiment [7] and in experiment [8] were -0.397 and -0.448, respectively.
With ATCTCTAGGTAACCAAGTTCAGTGTATGCCGAAC, the PBM binding z-score came to 1.47 in experiment [1]; 0.771 in experiment [2]; 0.637 in experiment [3]; 0.982 in experiment [4]; 0.429 in experiment [5]; 1.48 in experiment [6]. Moreover, the PBM binding z-score stood at 0.867 in experiment [7] and 2.85 in experiment [8].
For TGTATTAGTTGATTAGGGCAACCGAAACAGCGGA, the PBM binding z-score in experiment [1] is 0.715; in experiment [2] it was 0.692; in experiment [3], 0.807; in experiment [4], -0.317; in experiment [5], -0.0234; in experiment [6], 0.551. Also, the PBM binding z-score in experiment [7] stood at 0.64; in experiment [8], 0.784.

The record behind these values is the supplement of paper PMC6555819.
